These results are taken from PubChem BioAssay (NCI).

Some test systems named below: DU-145 prostate; K-562 leukemia; MALME-3M melanoma; MDA-MB-231 breast; RXF 393 renal; SF-268 CNS; SF-295 CNS; SF-539 CNS; UACC-257 melanoma; M14 melanoma.
Holding throughout (test): NCI-60 one-dose screen, 48 h (100 = growth as untreated, 0 = no growth, -100 = all killed)
Conditions in all cases: 10 µM unless noted

Structures are written as SMILES. About 83,000 compounds went through this panel and 20% of them were active in at least one assay; those are over-represented in the sample as a whole.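 Method: cells in 96-well plates; compound added at one concentration; 48 h incubation; percent growth measured; values under 10 scored active.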 Unmarked numbers belong to inactive results. The source made the active and inactive calls.

Take `COc1ccc(/C=C2\Oc3cc(OCCCN4CCCC4)ccc3C2=O)c(OC)c1`: the growth in the experiment on DU-145 prostate is 71.2%; in the experiment with K-562 leukemia it was -30.4% (active); in the experiment with MALME-3M melanoma, 106%; in the experiment with MDA-MB-231 breast, 78.8%; in the experiment on RXF 393 renal, 77.3%; with SF-268 CNS it was 87.3%. Also, the growth in the experiment with SF-295 CNS is 99.8%; in the experiment with SF-539 CNS, 51.6%; in the experiment with UACC-257 melanoma, 103%; with M14 melanoma it was 67.7%.

For `COc1ccc(-c2cc3c(OC)c(OC)c(OC)cc3oc2=O)cc1`, the growth in the experiment on DU-145 prostate was 73.3%; in the experiment with K-562 leukemia, 26.1%; in the experiment on MALME-3M melanoma it was 46.9%; with MDA-MB-231 breast, 57.8%; in the experiment on RXF 393 renal it was 81.4%; with SF-268 CNS, 66.8%. The growth in the experiment on SF-295 CNS is 54.3%; in the experiment with SF-539 CNS it was 59.9%; in the experiment on UACC-257 melanoma it was 82.4%; in the experiment with M14 melanoma, 28.9%.

In the case of `Cc1cc(N/N=C/c2nc(-c3ccccc3)oc2C)c2cc(Br)ccc2n1`, the growth was 91.3% in the experiment on DU-145 prostate; 21.9% in the experiment on K-562 leukemia; 95.2% with MALME-3M melanoma; 53.5% with MDA-MB-231 breast; 102% with RXF 393 renal; 95% in the experiment on SF-268 CNS. In addition, the growth in the experiment with SF-295 CNS was 95%; in the experiment on SF-539 CNS it was 75.2%; in the experiment on UACC-257 melanoma it was 102%; with M14 melanoma, 91.6%.

On to `C=C(C)[C@@H]1C[C@@H]2Cc3cc(Cl)ccc3N1O2`, for which the growth is 123% in the experiment with DU-145 prostate; 97.7% in the experiment on K-562 leukemia; 91.4% in the experiment with MALME-3M melanoma; 99.2% with MDA-MB-231 breast; 104% in the experiment on RXF 393 renal; 106% in the experiment with SF-268 CNS. The growth with SF-295 CNS is 108%; in the experiment on SF-539 CNS it was 99.6%; with UACC-257 melanoma, 102%; in the experiment on M14 melanoma it was 95.3%.

Consider `CCN(CC)c1ccc(CNc2ccnc3ccccc23)cc1`, for which the growth with DU-145 prostate is 70%; in the experiment on K-562 leukemia, 9.95% (active); with MALME-3M melanoma, 49.5%; in the experiment with MDA-MB-231 breast, 70.2%; with RXF 393 renal it was 71.7%; with SF-268 CNS, 82.3%. Also, the growth in the experiment with SF-295 CNS was 51.4%; in the experiment on SF-539 CNS, 69.7%; in the experiment with UACC-257 melanoma, 36.2%; in the experiment on M14 melanoma, 56.2%.

For `COC(=O)c1cc2cc(-c3ccc(OC)cc3)cnc2[nH]1`, the growth in the experiment on DU-145 prostate was 18.1%; with K-562 leukemia, 8.43% (active); in the experiment with MALME-3M melanoma it was 56.3%; with MDA-MB-231 breast, 57.1%; in the experiment with RXF 393 renal it was -36.4% (active); with SF-268 CNS, 45.5%. The growth with SF-295 CNS is 0.983% (active); in the experiment with SF-539 CNS it was -27.2% (active); with UACC-257 melanoma, 51.3%; in the experiment with M14 melanoma it was 14.3%.

`CCOC(=O)/C(C#N)=C1/C(=O)Nc2ccccc21`: the growth is 123% with DU-145 prostate; 132% in the experiment with K-562 leukemia; 108% in the experiment on MALME-3M melanoma; 116% in the experiment on MDA-MB-231 breast; 117% with RXF 393 renal; 122% with SF-268 CNS. Also, the growth was 113% in the experiment on SF-295 CNS, 99.7% with SF-539 CNS, 123% in the experiment with UACC-257 melanoma and 94.6% with M14 melanoma.

`NC1=NC(SCc2ccccc2CCl)c2ncn(Cc3ccccc3CCl)c2N1` (stereo not given): the growth with DU-145 prostate is 64%; in the experiment on K-562 leukemia it was 21.9%; in the experiment on MALME-3M melanoma, 19.4%; in the experiment with MDA-MB-231 breast it was 47.5%; in the experiment on RXF 393 renal, -4.55% (active); in the experiment on SF-268 CNS, 54.9%. For the same compound, the growth was 101% in the experiment with SF-295 CNS, 69.4% in the experiment on SF-539 CNS, 42.5% with UACC-257 melanoma and 40% in the experiment on M14 melanoma.

For the compound `CC1CCC(C)N(C)C1` (stereo not given), the growth was 122% in the experiment with DU-145 prostate; 98.9% in the experiment on K-562 leukemia; 101% with MALME-3M melanoma; 98.2% in the experiment on MDA-MB-231 breast; 100% with RXF 393 renal; 108% with SF-268 CNS. For the same compound, the growth was 116% in the experiment with SF-295 CNS, 103% in the experiment with SF-539 CNS, 105% in the experiment with UACC-257 melanoma and 96.8% in the experiment on M14 melanoma.

In the case of `COc1cc(-c2nc(N=Nc3c(O)[nH]c4ccc(Br)cc34)[nH]c(=O)c2C#N)cc(OC)c1OC`, the growth in the experiment with DU-145 prostate was 103%; in the experiment with K-562 leukemia, 90.9%; in the experiment with MALME-3M melanoma it was 94.9%; in the experiment with MDA-MB-231 breast, 93.9%; in the experiment on RXF 393 renal, 102%; in the experiment on SF-268 CNS, 101%. The growth in the experiment with SF-295 CNS was 91.1%; in the experiment on SF-539 CNS, 96%; in the experiment on UACC-257 melanoma, 91.9%; in the experiment on M14 melanoma it was 97.1%.

`COc1ccc(CN2CCc3c(Sc4ccccc4)nc(N)nc3C2=O)c(OC)c1`: the growth is 77.4% with DU-145 prostate; 48.3% in the experiment with K-562 leukemia; 38.9% with MALME-3M melanoma; 69% in the experiment on MDA-MB-231 breast; 44.4% in the experiment on RXF 393 renal; 67.3% in the experiment on SF-268 CNS. Moreover, the growth with SF-295 CNS was 69.6%; in the experiment on SF-539 CNS it was 66.5%; in the experiment on UACC-257 melanoma, 50.5%; in the experiment with M14 melanoma, 61.7%.

`CNc1ccc(Br)c2c1C(=O)c1ccccc1C2=O`: the growth in the experiment on DU-145 prostate is 121%; in the experiment on K-562 leukemia, 94.9%; in the experiment with MALME-3M melanoma, 117%; in the experiment with MDA-MB-231 breast it was 103%; in the experiment on RXF 393 renal, 122%; in the experiment on SF-268 CNS, 115%. In addition, the growth in the experiment with SF-295 CNS was 110%; in the experiment with SF-539 CNS it was 103%; with UACC-257 melanoma, 121%; with M14 melanoma it was 118%.

Turning to `O=C(NCCNc1nccc(-n2ccc3cccnc32)n1)c1ccc(C(F)(F)F)cc1`, the growth with DU-145 prostate was 111%; in the experiment on K-562 leukemia, 99.8%; in the experiment on MALME-3M melanoma, 108%; in the experiment on MDA-MB-231 breast, 97.7%; with RXF 393 renal, 110%; in the experiment on SF-268 CNS, 97.8%. Further, the growth in the experiment on SF-295 CNS is 101%; in the experiment on SF-539 CNS, 107%; in the experiment with UACC-257 melanoma it was 108%; in the experiment on M14 melanoma, 102%.

As to `CC(C)(C)OC(=O)NCCc1ccc(N=C=S)cc1`, the growth in the experiment on DU-145 prostate is 64.6%; in the experiment on K-562 leukemia, 57%; with MALME-3M melanoma it was 54.8%; with MDA-MB-231 breast it was 88.4%; in the experiment with RXF 393 renal it was 54.9%; with SF-268 CNS, 71.9%. Moreover, the growth with SF-295 CNS is 55.5%; in the experiment with SF-539 CNS, 69.2%; with UACC-257 melanoma, 78.9%; in the experiment with M14 melanoma, 75.3%.
